Results as given in PubChem BioAssay AID1259343 (VanderVen Lab, College of Veterinary Medicine, Cornell …, 2017).
The campaign covered roughly 6,200 compounds. About 2,900 (47%) were called active. Rule as the data show it: active = inhibition above about 50%; inactive = the rest. The set was probably picked from earlier hits. The list shows a part of the results.

Test: Mycobacterium tuberculosis growth inhibition, primary screen (AID 1259343)
Details: inhibition: at 10 µM, active compounds read high; outcome: 10 uM

Structure (SMILES)	inhibition
CC(Oc1ccc(Cl)cc1)C(=O)NC(C)c1cccs1 (stereo not drawn)	94.5% (active)
O=C(Nc1ccc(SC2CCCC2)cc1)c1ccc(=O)[nH]c1	53.3% (active)
Cc1ccc(-c2c(C)nn3c(NCCc4ccccc4)cc(C)nc23)cc1	-2.64% (inactive)
COC(=O)c1cccc(S(=O)(=O)N(C)Cc2ccc(C)cc2C)c1	82.9% (active)
Cc1nc(COC(=O)c2cc3ccccc3cc2O)oc1C	54.9% (active)
O=C(c1ccc2nonc2c1)N1CCCC2(CCCc3ccccc32)C1 (stereo not drawn)	23.2% (inactive)
Cc1ccc2nc(-c3ccncc3)cc(-c3ccccc3)c2c1	53.7% (active)
CC(C)N(C(=O)CCl)c1ccccc1	100% (active)
O=S(=O)(Nc1cc(Cl)cc(Cl)c1)c1cc(Cl)ccc1Cl	56.9% (active)
CC(C)(C)C(=O)Nc1nc(CC23CC4CC(CC(C4)C2)C3)cs1	38% (inactive)
O=C(Cn1nnnc1-c1ccc(Br)cc1)c1ccccc1	89.4% (active)
CC(=O)Nc1nc(-c2ccc(C)cc2)c(-c2ccccc2)s1	86% (active)
O=C(Cc1c[nH]c2cccc(Br)c12)OCC1CC1	-40.3% (inactive)
Cc1cc(/C=N\O)c(C)n1-c1ccc(-c2ccccc2)cc1	79.1% (active)
O=C(NN=Cc1ccco1)c1cc(-c2ccc(Cl)cc2)n[nH]1	43.3% (inactive)
CCOC(=O)CSc1ncnc2c1nnn2-c1ccc(OC)cc1	3.35% (inactive)
Cc1ccc(NC(=O)N(C)Cc2ccccc2F)cc1Cl	4.94% (inactive)
c1ccc2c(c1)C(=NC1CCCCC1)NC2=NC1CCCCC1	62.3% (active)
CC1NC(=S)N(c2ccc(C(C)C)cc2)C1=O (stereo not drawn)	95.8% (active)
CC(C)CCOc1ccc(C=C(C#N)C#N)cc1	51.5% (active)
CCCOCCn1cc(C2CC=CCC2)nn1 (stereo not drawn)	75.7% (active)
CC1CCc2sc(C(=O)NCc3ccc4c(c3)OCO4)cc2C1 (stereo not drawn)	-11% (inactive)
Cc1nn(CC(O)COc2ccc3c(c2)CCC3)c(C)c1C (stereo not drawn)	74.7% (active)

Structure (SMILES)	inhibition
CC(=NNC(N)=S)C(C)=NNC(N)=S	54.6% (active)
COc1ccc(OCCCCOc2ccc(Br)cc2)cc1	81.2% (active)
COc1ccccc1-c1noc(CSc2nc3ccccc3o2)n1	89.1% (active)
CCCc1nnc(-c2cc3ccccc3n2C)o1	69% (active)
Cc1ccc(-c2ccc(SCC(N)=O)nn2)cc1C	37.8% (inactive)
COc1ccccc1C(=O)Nc1ccc2c(c1)CN(Cc1c[nH]c3ccccc13)CC2	45.8% (inactive)
CC(=NNC(=S)NC(C)C)c1ccc(C(C)(C)C)cc1	5.89% (inactive)
CCCC(C)C1(CC)C(=O)NC(=S)NC1=O (stereo not drawn)	32.6% (inactive)
CCc1cc(=O)[nH]c(-n2nc(C)cc2NC(=O)c2ccc(-c3ccccc3)cc2)n1	103% (active)
Cc1sc(C(=O)N2CCOC(C(N)=O)C2)cc1-c1ccc(F)cc1 (stereo not drawn)	5.13% (inactive)
CN(C)N=CC=C1CCC(=Cc2ccc(C(F)(F)F)cc2)C1=O	8.26% (inactive)
NC(=O)c1c(NC(=O)C2CCCCC2)sc2c1CCCC2	-14.9% (inactive)
COc1ccc(NC(=O)Cc2ccccc2F)cc1Cl	14.2% (inactive)
CC(C)c1cc(=O)[nH]c(-n2nc(-c3cccs3)cc2NC(=O)CCc2ccccc2)n1	19.2% (inactive)
CCCCn1c(O)c(C=Nc2cccc(C)c2)c(C)c(C#N)c1=O	-35.7% (inactive)
COc1ccc(C2C=C(c3ccc(Cl)cc3)Nc3nnnn32)cc1 (stereo not drawn)	7.81% (inactive)
CNS(=O)(=O)c1ccc(C(=O)Nc2ccc(C)c(C)c2)o1	-15.4% (inactive)
CCN=c1scc(-c2ccc(C)cc2)n1N=C(C)c1ccc(C)o1	42.6% (inactive)
O=C(CC1CCCC1)NCCCNC(=O)CC1CCCC1	7.09% (inactive)
CC1Oc2ccccc2C=C1/C=N\Nc1nc2ccccc2[nH]1 (stereo not drawn)	94.2% (active)
COc1cccc(OCC(=O)Oc2ccc(C(=O)c3ccc(C)cc3)cc2)c1	53% (active)
CCOC(=O)COc1ccc2c(=O)c(-c3ccccc3)c(C)oc2c1	41.9% (inactive)
Fc1cccc(CN2CCN(Cc3ccc(-c4cccnc4)cc3)CC2)c1	46.7% (inactive)

Structure (SMILES)	inhibition
c1ccc2c(c1)oc1c(NC3CCCCCC3)ncnc12	102% (active)
O=C1/C(=C/c2ccc(O)cc2)C(N2CCOCC2)=NN1c1ccc([N+](=O)[O-])cc1	36.6% (inactive)
Cc1nc2ccccc2c(=O)n1NC(=S)NC(=O)c1ccc(Br)cc1	40.8% (inactive)
Cc1cc(C=Cc2ccc3cc(N(C)C)ccc3[n+]2C)c(C)n1-c1ccccc1	inactive
CNc1cccc(-c2ccc(O)cc2)n1	33.6% (inactive)
COc1ccc(-c2cc(C(=O)NCCN3CCCCC3)nc3c(-c4ccccc4)c(C)nn23)cc1	38.1% (inactive)
O=C(Cc1cccc(Cl)c1)N1CCOC(COc2cccc(C(F)(F)F)c2)C1 (stereo not drawn)	17.4% (inactive)
Cc1ccc(Cn2ncc3c(Nc4ccc(C)cc4)ncnc32)cc1	35.1% (inactive)
C/C(=N/OC(=O)c1ccc(-c2ccccc2)cc1)C(C)(C)C	65.6% (active)
Fc1ccccc1CON=C1CCN(c2ncccn2)CC1	83.5% (active)
Cc1ccc(C)c(C=c2sc(=CC(=O)C(C)(C)C)[nH]c2=O)c1	inactive
CN(Cc1cccc(NC(=O)C(C)(C)C)c1)C(=O)C(F)(F)F	4.53% (inactive)
Cc1cc(NC(=O)C23CC4CC(CC(C4)C2)C3)n(-c2nc3c(c(=O)[nH]2)CCC3)n1	101% (active)
Clc1ccc(Cn2ncc3c(N4CCCCC4)ncnc32)cc1	67.1% (active)
CC(NC(=O)CN(C)CC(=O)Nc1ccc(Cl)c(Cl)c1)c1ccco1 (stereo not drawn)	86.6% (active)
CCCCNC(=O)c1c(O)nc2sccn2c1=O	33.8% (inactive)
Cc1cc(=O)[nH]c(-n2nc(C3CC3)cc2NC(=O)c2ccccc2)n1	100% (active)
Cc1nnc2n1N=CC=C(c1ccccc1)S2	54.6% (active)
CCCOc1ccc(F)cc1-c1cc(C(=O)NC2CCCCC2)[nH]n1	28% (inactive)
FC(F)Oc1ccc(C2C=C(c3ccccc3)Nc3nnnn32)cc1 (stereo not drawn)	-55.4% (inactive)
Cc1cc(=O)[nH]c(-n2nc(C)cc2NC(=O)C(C)Oc2ccccc2)n1 (stereo not drawn)	99.8% (active)
Cc1ccc(CSc2nc(CC(=O)NC3CCCCC3)cs2)cc1	81.7% (active)
